HIF-2a block = HIF-2a inhibition; 786-0 RCC cells HIF-2a reporter, luciferase luminescence, overnight; inhibition, % at 18.8 µM; actives 0.72% (n = 360,000); AID 624352;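 active = inhibition of the luminescence signal of 40% or more relative to plate controls, in a single-dose primary screen at 18.75 µM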
KKLEB cytotox = counter-screen for CF NF-kB inhibitors: cytotoxicity; KKLEB CF airway cells viability, ATPlite luminescence, overnight; hits give low values; cells stimulated with P. aeruginosa culture filtrate; activity change (cytotoxicity), % at 5 µM; actives 0.36% (n = 360,000); AID 602141;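 active = corrected activity change at or below -50% at 5 µM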
Mdm2-MdmX inh = inhibitors of human Mdm2/MdmX interaction | SaOS-2 split-luciferase Mdm2/MdmX complementation, luminescence | inhibition, % at 8 µM | actives 3% (n = 330,000) | AID 485346;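 active = inhibition of at least 50% at 8 µM in the primary screen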
ABHD5-PLIN5 inh = inhibitors of human ABHD5-perilipin-5 interaction; Q00G26+Q8WTS1; Split G. princeps luciferase complementation, luminescence, 4 h; inhibition, % at 4 µM; actives 0.78% (n = 360,000); AID 602281;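 active = inhibition above the mean inhibition across every tested compound plus 3 SD, cut at about 22% in these data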;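 also: 0% = DMSO only wells and the 100% control is not disclosed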
CF NFkB block = cystic fibrosis NF-kB activation inhibition | KKLEB NF-kB-GFP reporter, PAF-induced, GFP fluorescence overnight | inhibition, % at 5 µM | actives 0.86% (n = 360,000) | AID 588850;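 active = at least 50% inhibition at 5 µM, scaled per plate between neutral and stimulator controls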;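 also: PAF is a Pseudomonas aeruginosa culture filtrate used as stimulus; plate controls were PAF-stimulated DMSO wells for no effect and unstimulated DMSO wells for full effect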
Peg3 promoter = inhibitors of Peg3 promoter | HeLa PEG-Prom luciferase reporter, luminescence, overnight | actives 1.7% (n = 360,000) | inhibition, % at 20 µM | AID 588405;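 active = inhibition of at least 50% at 20 µM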
ABHD5 PLIN5 conf = confirmation of human ABHD5-PLIN5 interaction inhibitors. AID 651612. inhibition, % at 4 µM. actives 67% (n = 2,200). biochemical ABHD5-PLIN5 interaction, luminescence. shares compounds with ABHD5-PLIN5 inh; in the data active = inhibition above about 23%;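 also: 0% = DMSO vehicle wells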
HNF4 counter = counter-screen for ABHD5-PLIN5 inhibitors: HNF4 split-luciferase; shares compounds with ABHD5-PLIN5 inh; HNF4 dimerization, luminescence, biochemical; inhibition, % at 4 µM; actives 77% (n = 2,200); AID 651674;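 active = mean inhibition across replicate wells exceeding the computed hit threshold, cut at about 13% in these data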;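 also: light from luciferase halves that rejoin when HNF4 fusion proteins dimerize; 0% = DMSO only wells and the 100% control is not given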
Target sequence (P41235 whole entry, looked up, the tested form may be a part): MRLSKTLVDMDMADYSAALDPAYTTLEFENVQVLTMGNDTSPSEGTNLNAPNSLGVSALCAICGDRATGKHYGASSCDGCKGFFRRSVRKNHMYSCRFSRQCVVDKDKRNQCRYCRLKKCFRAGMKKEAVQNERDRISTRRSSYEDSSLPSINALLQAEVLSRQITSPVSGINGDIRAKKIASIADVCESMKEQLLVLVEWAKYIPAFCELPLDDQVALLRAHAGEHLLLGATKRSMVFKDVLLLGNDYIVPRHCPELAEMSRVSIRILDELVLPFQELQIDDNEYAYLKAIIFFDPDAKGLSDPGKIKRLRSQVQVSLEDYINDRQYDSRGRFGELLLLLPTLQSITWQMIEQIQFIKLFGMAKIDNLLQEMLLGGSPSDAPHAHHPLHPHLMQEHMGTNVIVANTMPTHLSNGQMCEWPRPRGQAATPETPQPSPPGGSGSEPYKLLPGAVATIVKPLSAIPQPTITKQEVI
* marks the source's active call; other numbers are inactive results; nt = no result shown. A selection: hits, their analogues and other compounds. The true share with any hit is near 4.6%.

SMILES	HIF-2a block	KKLEB cytotox	Mdm2-MdmX inh	ABHD5-PLIN5 inh	CF NFkB block	Peg3 promoter	ABHD5 PLIN5 conf	HNF4 counter
COCCCN=C1NN=C(c2cc(C)n(-c3ccccc3)c2C)CS1	-16.7	-10.9	12.8	-18.8	15.5	-141.8	nt	nt
O=C(Cn1c(=O)n(Cc2ccco2)c(=O)c2ccccc21)Nc1cccc(Cl)c1	8.1	6.5	41.2	42.4*	4.4	1.4	18.3	10.0
COc1cccc(/C=C/C(=O)c2cccc([N+](=O)[O-])c2)c1OC	7.4	-14.6	5.7	85.4*	22.1	44.9	101.3*	97.2*
CC(C)(C)OC(=O)NCc1ccc(CNC(=O)c2nc[nH]c2C(=O)NCc2ccccc2)cc1	13.8	-4.5	15.9	-5.7	14.9	15.3	nt	nt
COc1ccc(-n2c(O)c(/C=C3\C=Nc4ccccc43)c(=O)[nH]c2=O)cc1	21.0	-11.6	17.6	31.4*	-34.1	15.6	11.3	23.5*
Cc1ccccc1CS(=O)(=O)c1ccc(C(=O)N2CCOCC2)cc1[N+](=O)[O-]	-13.6	16.2	37.8	0.1	-0.6	26.2	nt	nt
Cc1ccc(C#N)c(SCc2cc3c(cc2Cl)OCO3)n1	-40.3	-39.2	24.2	6.3	15.6	1.3	nt	nt
CN1C[C@@H]2C[C@@H](C3=Cc4cc(Cl)ccc4OC3)N3CCC[C@@]23C1=O	11.9	6.4	-34.1	-0.2	0.1	7.5	nt	nt
COc1ccc(S(=O)(=O)N2CCOCC2)cc1NC(=O)c1sccc1C	2.7	-21.4	4.6	-2.3	-1.9	11.6	nt	nt
Cc1c(Cl)cccc1NC(CC(=O)c1ccccc1)C(=O)O (stereo not drawn)	-102.9	-2.1	-22.5	83.7*	13.3	-34.3	57.2*	107.8*
CCn1c(SCC(=O)N/N=C/C=C/c2ccco2)nnc1-c1ccccc1	22.9	-1.6	17.9	30.6*	1.4	5.2	24.0*	44.4*
Cc1ccc(NC2C(=O)NC(=O)NC2=O)cc1	-9.3	1.1	nt	44.0*	-28.9	-23.1	9.9	14.7*
COc1ccccc1C(C)NC(=O)CCC(=O)N1CCN(S(=O)(=O)c2ccc(Cl)cc2)CC1 (stereo not drawn)	11.5	19.6	nt	0.5	5.6	7.5	nt	nt
CCOc1ccc(CCN2C(=S)N([C@@H](Cc3ccc(O)cc3)CN3CCC[C@@H]3CN3C(=S)NC[C@@H]3CC(C)C)C[C@@H]2CC(C)C)cc1	-26.0	-4.4	nt	27.7*	33.2	1.3	6.9	8.8
COc1ccc(S(=O)(=O)N(C(C)=O)c2ccc3oc(=O)sc3c2)cc1	16.8	24.0	11.8	28.7*	-3.3	-4.9	-54.9	16.4*
O=C(NCc1ccccc1)C(c1cccc2ccccc12)n1c(=O)c(-c2ccco2)nc2ccccc21 (stereo not drawn)	5.0	nt	nt	58.5*	nt	nt	96.9*	33.6*
C[C@H](NC(=O)c1ccco1)C(=O)Nc1nc(-c2ccccn2)cs1	9.8	-10.4	nt	-0.3	2.0	11.1	nt	nt
COC(=O)C[C@@H]1C=C[C@@H](NC(=O)c2ccccc2F)[C@@H](CO)O1	8.7	nt	nt	-0.1	nt	nt	nt	nt
O=C(NNC(=O)c1cc(Br)ccc1Cl)c1csc(N2CCOCC2)n1	10.6	-12.3	-15.0	-1.4	12.4	-2.1	nt	nt
COc1ccc(/C=C/C(=O)CC(O)(c2ccccc2)C(F)(F)F)cc1 (stereo not drawn)	17.0	-5.3	6.7	41.4*	10.7	41.7	71.7*	53.5*
CC1CN(Cc2c(O)ccc3c2oc(=O)c2ccccc23)CC(C)O1 (stereo not drawn)	-16.0	-1.8	-3.0	48.6*	-6.9	-34.5	71.6*	44.2*
CC(C)(C)NC(=O)C(c1ccc(-c2ccccc2)cc1)n1c(=O)c(-c2ccco2)nc2ccccc21 (stereo not drawn)	-95.0	nt	nt	72.9*	nt	nt	93.8*	28.2*
CCCCN1CC(=O)N2[C@@H]3c4cc(OC)ccc4OC[C@@H]3[C@H](C(=O)OCC)[C@]2(C)C1=O	18.6	-3.0	nt	2.4	0.6	-5.7	nt	nt
COc1ccc(C(C(=O)NC(C)(C)C)n2c(=O)c(-c3ccco3)nc3ccccc32)cc1 (stereo not drawn)	10.9	nt	nt	72.9*	nt	nt	62.7*	25.6*
Cn1c(=O)c([N+](=O)[O-])c(-n2ccnc2)c2ccccc21	6.4	0.6	14.0	23.1*	-7.0	54.6*	2.0	10.7

Bioassay records as filed in PubChem.
